Growth inhibition data for eight molecules are collected here from PubChem BioAssay (NCI).

This experiment can be described thus: NCI Yeast Anticancer Drug Screen. Data for the CLN2oe strain (AID 163).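 Note: 0% = growth of vehicle-only control cultures.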 The conditions noted are these: S. cerevisiae CLN2oe strain, hits give high values. The method, then: Growth inhibition of yeast strains with defined genetic alterations is measured as a screen for potential anti-cancer activity. Selected strains with alterations in DNA damage repair or cell cycle control were exposed to compounds and growth inhibition was measured relative to vehicle treated controls. The strain used in this assay is CLN2oe

This is part of a sample that, as a whole, favours compounds with a hit. Of some 79,000 tested, about 15% had one in any assay. Unmarked numbers belong to inactive results. Active and inactive are the calls of the source. Cut-off read from the data, not from the text of the source: active = growth inhibition above about 70%; inactive = the rest.

Take `COc1ccc(/C=C2\SC(=S)N(/C=C/c3nc4ccccc4[nH]c3=O)C2=O)cc1OC`: the growth inhibition is -17% (at 1.2 µM); -11% (at 3.7 µM); 7% (at 11.0 µM); 59% (at 33.0 µM); 88% (active) (at 100.0 µM).

As for `N/C(=N\OC(=O)NC(Cl)=C(Cl)Cl)c1cc(C(F)(F)F)cc(C(F)(F)F)c1`, the growth inhibition is 25% (at 1.2 µM); 11% (at 3.7 µM); 7% (at 11.0 µM); 66% (at 33.0 µM); 98% (active) (at 100.0 µM).

In the case of `C#CCCCc1ccccc1`, the growth inhibition is -7% (at 1.2 µM); -5% (at 3.7 µM); 4% (at 11.0 µM); 2% (at 33.0 µM); 73% (active) (at 100.0 µM).

For `CC(C)(Br)C(=O)/C=C/c1ccc(Cl)c(Cl)c1`, the growth inhibition (at 1.2 µM) is -3%; the growth inhibition (at 3.7 µM) was -1%; the growth inhibition (at 11.0 µM) was -5%; the growth inhibition (at 33.0 µM) is 0%; the growth inhibition (at 100.0 µM) was 0%.

For `c1ccc2c(c1)NC(NC1Nc3ccccc3N1)N2`, the growth inhibition was -6% (at 1.2 µM); -17% (at 3.7 µM); -9% (at 11.0 µM); -7% (at 33.0 µM); 8% (at 100.0 µM).

Regarding `CCCCCCCCCC/C=C\C(=O)O`, the growth inhibition runs as follows: (at 1.2 µM) 15%; (at 3.7 µM) 25%; (at 11.0 µM) 7%; (at 33.0 µM) -20%; (at 100.0 µM) 97% (active).

On to `CCN(CC)CCNc1ccc([N+](=O)[O-])c2nc3ccc(OC)cc3c(N)c12`, for which the growth inhibition (at 1.2 µM) was 10%; the growth inhibition (at 3.7 µM) is 15%; the growth inhibition (at 11.0 µM) was 22%; the growth inhibition (at 33.0 µM) was 25%; the growth inhibition (at 100.0 µM) is 64%.

`CC(=O)Oc1cc(-c2cc(OC(C)=O)c(OC(C)=O)c3ccccc23)c2ccccc2c1OC(C)=O`: the growth inhibition is, setting by setting: (at 1.2 µM) 3%; (at 3.7 µM) 0%; (at 11.0 µM) -5%; (at 33.0 µM) -2%; (at 100.0 µM) 57%.
